This note sets out measurements from the supplement of paper PMC7724964.

Common to all, as to test: phage ELISA signal ratio (GST-PRM binding over GST background); higher = stronger binding of peptide-phage to the PRM
Experiment [1] has as its target T1, CLTC 1-363 Clathrin_propel+Clathrin-link (domain begin residue: 1, domain end residue: 363), Q00610.
T1 chain: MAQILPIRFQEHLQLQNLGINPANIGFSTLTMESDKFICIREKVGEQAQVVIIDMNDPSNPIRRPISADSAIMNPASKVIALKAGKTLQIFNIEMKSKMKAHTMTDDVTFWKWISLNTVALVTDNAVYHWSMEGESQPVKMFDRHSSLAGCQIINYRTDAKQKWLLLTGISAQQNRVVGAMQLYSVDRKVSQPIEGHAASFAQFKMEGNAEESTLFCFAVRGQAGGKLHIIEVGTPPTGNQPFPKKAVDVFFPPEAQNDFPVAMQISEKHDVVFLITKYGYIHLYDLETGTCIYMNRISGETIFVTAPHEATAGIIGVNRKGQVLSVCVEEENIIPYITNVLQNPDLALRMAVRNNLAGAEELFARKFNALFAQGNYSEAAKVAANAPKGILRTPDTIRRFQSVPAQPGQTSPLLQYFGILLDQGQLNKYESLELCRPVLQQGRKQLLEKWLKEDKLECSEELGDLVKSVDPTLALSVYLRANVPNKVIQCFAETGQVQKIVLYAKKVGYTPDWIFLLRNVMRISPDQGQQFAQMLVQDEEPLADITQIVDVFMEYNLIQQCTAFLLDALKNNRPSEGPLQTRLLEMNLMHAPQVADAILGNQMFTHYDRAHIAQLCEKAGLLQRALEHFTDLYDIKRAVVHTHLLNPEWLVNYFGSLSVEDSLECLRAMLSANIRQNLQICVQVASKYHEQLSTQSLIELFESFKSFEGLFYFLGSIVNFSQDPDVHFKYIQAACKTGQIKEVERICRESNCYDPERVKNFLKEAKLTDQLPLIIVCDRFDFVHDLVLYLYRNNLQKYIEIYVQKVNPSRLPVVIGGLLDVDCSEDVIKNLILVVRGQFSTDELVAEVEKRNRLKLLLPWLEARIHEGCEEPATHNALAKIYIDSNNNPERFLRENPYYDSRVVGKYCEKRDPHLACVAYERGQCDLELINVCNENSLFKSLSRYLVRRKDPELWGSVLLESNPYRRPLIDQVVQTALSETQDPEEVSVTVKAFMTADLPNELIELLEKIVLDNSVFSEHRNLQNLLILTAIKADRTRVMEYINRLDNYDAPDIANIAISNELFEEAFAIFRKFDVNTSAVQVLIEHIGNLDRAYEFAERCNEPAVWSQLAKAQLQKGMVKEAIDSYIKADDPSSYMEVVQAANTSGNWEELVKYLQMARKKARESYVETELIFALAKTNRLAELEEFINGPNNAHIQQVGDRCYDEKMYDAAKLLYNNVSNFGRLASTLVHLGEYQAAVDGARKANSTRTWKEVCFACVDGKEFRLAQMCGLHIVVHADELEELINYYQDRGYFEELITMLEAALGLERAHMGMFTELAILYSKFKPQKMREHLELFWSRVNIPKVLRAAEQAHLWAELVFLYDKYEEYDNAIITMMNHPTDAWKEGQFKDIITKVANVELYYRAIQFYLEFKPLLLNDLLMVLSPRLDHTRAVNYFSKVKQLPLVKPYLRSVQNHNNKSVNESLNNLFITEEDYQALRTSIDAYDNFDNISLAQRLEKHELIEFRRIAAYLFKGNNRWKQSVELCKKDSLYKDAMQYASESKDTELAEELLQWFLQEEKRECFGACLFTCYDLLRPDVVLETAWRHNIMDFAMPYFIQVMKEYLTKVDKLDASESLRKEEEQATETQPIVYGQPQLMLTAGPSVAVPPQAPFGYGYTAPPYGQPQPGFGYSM
The protocol:
(§1)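 Phage-displayed random hexadecapeptides (Cys-free, flanked by invariant Gly linkers, fused to the M13 P8 major coat protein) were selected over 5 rounds against GST-fused human PRM domains. Individual clones from rounds 4-5 were tested by phage ELISA, and positive clones binding the target but not GST were sequenced. Values are the ELISA signal ratio of target over background (GST); the background signal is given separately.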

Experiment [2] concerns the target T2, CD2BP2 256-341 GYF (domain begin residue: 256, domain end residue: 341), O95400.
T2 chain: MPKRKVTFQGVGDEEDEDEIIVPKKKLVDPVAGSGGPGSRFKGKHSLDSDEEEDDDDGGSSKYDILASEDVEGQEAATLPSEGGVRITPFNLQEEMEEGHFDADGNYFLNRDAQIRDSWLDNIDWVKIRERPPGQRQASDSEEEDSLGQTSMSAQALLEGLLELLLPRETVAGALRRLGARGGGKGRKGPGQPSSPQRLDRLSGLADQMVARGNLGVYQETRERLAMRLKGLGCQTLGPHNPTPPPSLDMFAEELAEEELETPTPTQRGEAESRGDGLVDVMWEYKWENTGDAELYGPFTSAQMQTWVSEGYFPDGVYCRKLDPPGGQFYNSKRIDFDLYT
The protocol: as §1

Experiment [3] concerns the target CKS1B 1-79 CKS (domain begin residue: 1, domain end residue: 79), P61024. The protocol:
as §1

The target of experiment [4] is DEPDC6 20-129 DEP (domain begin residue: 20, domain end residue: 129). As for the experimental part: as §1
For experiment [5], the target named is T3, CTDSP2 90-271 NIF (domain begin residue: 90, domain end residue: 271), O14595.
T3 chain: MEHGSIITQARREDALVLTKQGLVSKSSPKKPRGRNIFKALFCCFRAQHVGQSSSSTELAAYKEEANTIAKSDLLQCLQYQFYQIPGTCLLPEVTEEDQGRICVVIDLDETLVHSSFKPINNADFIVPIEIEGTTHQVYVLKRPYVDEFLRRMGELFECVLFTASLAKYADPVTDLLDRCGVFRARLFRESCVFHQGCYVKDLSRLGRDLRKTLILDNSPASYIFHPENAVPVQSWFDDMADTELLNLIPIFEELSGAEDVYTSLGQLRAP
As for the experimental part:
as §1

Experiment [6] addresses DEPDC6 132-222 DEP (domain begin residue: 132, domain end residue: 222). The protocol:
as §1

Experiment [7] has as its target CBX5 109-173 Chromo_shadow (domain begin residue: 109, domain end residue: 173), P45973. As for the experimental part:
as §1

Experiment [8] addresses DCTN1 26-97 CAP_GLY (domain begin residue: 26, domain end residue: 97), Q14203. As for the experimental part:
as §1

Sequence of CKS1B 1-79 CKS (domain begin residue: 1, domain end residue: 79), P61024 (P61024 whole entry): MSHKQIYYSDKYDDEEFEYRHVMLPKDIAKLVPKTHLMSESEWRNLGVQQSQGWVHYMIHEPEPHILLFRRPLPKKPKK
Sequence of DCTN1 26-97 CAP_GLY (domain begin residue: 26, domain end residue: 97), Q14203 (Q14203 whole entry): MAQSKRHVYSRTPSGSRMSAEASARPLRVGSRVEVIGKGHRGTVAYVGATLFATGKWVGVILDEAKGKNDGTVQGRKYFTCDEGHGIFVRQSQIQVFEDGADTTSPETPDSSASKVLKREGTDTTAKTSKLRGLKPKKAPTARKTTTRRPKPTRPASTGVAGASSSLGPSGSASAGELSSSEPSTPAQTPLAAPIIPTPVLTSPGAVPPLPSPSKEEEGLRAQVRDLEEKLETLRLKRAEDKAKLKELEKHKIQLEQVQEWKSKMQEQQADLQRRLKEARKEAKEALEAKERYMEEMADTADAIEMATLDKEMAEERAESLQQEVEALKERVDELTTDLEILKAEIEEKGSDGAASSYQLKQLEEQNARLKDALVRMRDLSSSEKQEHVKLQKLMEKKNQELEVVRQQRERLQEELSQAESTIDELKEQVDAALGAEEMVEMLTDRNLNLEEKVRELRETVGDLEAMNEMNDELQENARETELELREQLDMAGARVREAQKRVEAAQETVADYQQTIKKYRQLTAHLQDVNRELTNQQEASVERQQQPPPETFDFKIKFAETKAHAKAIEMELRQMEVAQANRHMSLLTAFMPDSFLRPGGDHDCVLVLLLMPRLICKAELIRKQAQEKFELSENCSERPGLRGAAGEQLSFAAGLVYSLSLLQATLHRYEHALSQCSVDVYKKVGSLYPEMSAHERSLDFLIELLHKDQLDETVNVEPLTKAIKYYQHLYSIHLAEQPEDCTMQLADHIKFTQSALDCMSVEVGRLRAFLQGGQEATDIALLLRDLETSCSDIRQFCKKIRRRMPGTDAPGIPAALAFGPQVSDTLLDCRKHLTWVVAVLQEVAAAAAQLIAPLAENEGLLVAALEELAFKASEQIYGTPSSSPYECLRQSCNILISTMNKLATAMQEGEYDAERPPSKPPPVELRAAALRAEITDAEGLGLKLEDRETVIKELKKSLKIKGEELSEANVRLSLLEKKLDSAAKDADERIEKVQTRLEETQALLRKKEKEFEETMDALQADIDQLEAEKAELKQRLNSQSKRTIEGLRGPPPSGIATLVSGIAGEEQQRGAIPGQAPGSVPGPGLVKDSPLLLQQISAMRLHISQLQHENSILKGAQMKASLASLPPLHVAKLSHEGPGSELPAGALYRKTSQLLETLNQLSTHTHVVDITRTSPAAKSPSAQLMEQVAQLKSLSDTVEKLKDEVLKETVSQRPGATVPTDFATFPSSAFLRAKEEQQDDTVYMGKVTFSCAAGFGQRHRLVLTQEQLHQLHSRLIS
Sequence of CBX5 109-173 Chromo_shadow (domain begin residue: 109, domain end residue: 173), P45973 (P45973 whole entry): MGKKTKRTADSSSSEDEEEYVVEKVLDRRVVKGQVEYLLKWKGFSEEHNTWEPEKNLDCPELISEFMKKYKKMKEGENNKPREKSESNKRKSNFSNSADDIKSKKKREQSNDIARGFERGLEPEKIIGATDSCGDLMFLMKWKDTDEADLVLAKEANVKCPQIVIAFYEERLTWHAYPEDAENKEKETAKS

B1: unnamed (peptide)
chain: DLMWWPETELHQGSWS
In the case of B1, the “phage ELISA signal ratio” value in experiment [1] was 17.3.

B2: unnamed (peptide)
chain: PPPGYSKWTWSVQERV
For B2, in experiment [2], the “phage ELISA signal ratio” value is 14.2.

B3: unnamed (peptide)
chain: WELQWDAIWGFPDELA
Turning to B3, the “phage ELISA signal ratio” value in experiment [1] was determined as 30.6.

B4: unnamed (peptide)
chain: GPLAWFLEDPYSSRVG
Regarding B4, in experiment [3], the “phage ELISA signal ratio” value stood at 11.1.

B5: unnamed (peptide)
chain: DLIWWTDLTEEYGTHV
As for B5, the “phage ELISA signal ratio” value in experiment [1] is 21.9.

B6: unnamed (peptide)
chain: MEEPPGYRLNMYAMSY
As for B6, the “phage ELISA signal ratio” value in experiment [2] was 17.5.

B7: unnamed (peptide)
chain: EVPLWFYNIISEFHET
For the molecule B7, the “phage ELISA signal ratio” value in experiment [4] was 13.8.

B8: unnamed (peptide)
chain: EPFMVAWESFMLTHAM
Regarding B8, the “phage ELISA signal ratio” value in experiment [5] was found to be 7.49.

B9: unnamed (peptide)
chain: YPYPPGWDSNYAQRVE
For B9, in experiment [2], the “phage ELISA signal ratio” value turned out to be 19.2.

B10: unnamed (peptide)
chain: YTLTIDELEHWLSAGG
Turning to B10, the “phage ELISA signal ratio” value in experiment [1] was 31.7.

B11: unnamed (peptide)
chain: IDYESIFYEGMHWHTL
In the case of B11, the “phage ELISA signal ratio” value in experiment [3] is 22.1.

B12: unnamed (peptide)
chain: EDPTLKVGHPPGWSFK
On to B12, for which the “phage ELISA signal ratio” value in experiment [2] is 17.6.

B13: unnamed (peptide)
chain: IWWEQLHQDDWQAIWA
For the molecule B13, the “phage ELISA signal ratio” value in experiment [6] is 15.1.

B14: unnamed (peptide)
chain: QFLPTTWQDYLLYMDQ
Turning to B14, in experiment [7], the “phage ELISA signal ratio” value amounted to 3.39.

B15: unnamed (peptide)
chain: HEFTPPWTWDWDIPHI
B15: the “phage ELISA signal ratio” value in experiment [8] stood at 7.35.

B16: unnamed (peptide)
chain: TAPPGYGARYMETPYV
As for B16, the “phage ELISA signal ratio” value in experiment [2] was 16.9.

B17: unnamed (peptide)
chain: GHPPGWSEFGWEHLVI
Consider B17, for which the “phage ELISA signal ratio” value in experiment [2] turned out to be 16.2.

B18: unnamed (peptide)
chain: FKEWTWSPVEWGQAES
Turning to B18, in experiment [8], the “phage ELISA signal ratio” value was 6.09.

B19: unnamed (peptide)
chain: SDGDLIWWDWAYNAEQ
In the case of B19, the “phage ELISA signal ratio” value in experiment [1] worked out at 15.9.

B20: unnamed (peptide)
chain: THSEQWFETLMWNFHN
Take B20: in experiment [4], the “phage ELISA signal ratio” value was 3.26.

B21: unnamed (peptide)
chain: GWEPQWFPSEHLADGN
In the case of B21, in experiment [3], the “phage ELISA signal ratio” value was found to be 7.45.

B22: unnamed (peptide)
chain: MYEFLIEPEDDWWWWN
Consider B22, for which the “phage ELISA signal ratio” value in experiment [1] stood at 26.5.

B23: unnamed (peptide)
chain: EQVSFMHEWHQRFWQT
In the case of B23, the “phage ELISA signal ratio” value in experiment [5] is 9.81.

B24: unnamed (peptide)
chain: DWAQVLWQDAHDWPVY
As to B24, the “phage ELISA signal ratio” value in experiment [1] amounted to 23.9.

B25: unnamed (peptide)
chain: LNWWTYEELQDLEQFT
Consider B25, for which the “phage ELISA signal ratio” value in experiment [3] was 22.8.

B26: unnamed (peptide)
chain: QEFMSISYPPGMPQDP
Take B26: the “phage ELISA signal ratio” value in experiment [2] came out at 14.4.

B27: unnamed (peptide)
chain: DFQGIMDSYRAMEINT
With B27, the “phage ELISA signal ratio” value in experiment [4] worked out at 20.1.

B28: unnamed (peptide)
chain: LAGFHPWFSEMLAEYH
On to B28, for which, in experiment [4], the “phage ELISA signal ratio” value turned out to be 8.33.

B29: unnamed (peptide)
chain: VSYPLVDLSDWHMWTN
As to B29, in experiment [1], the “phage ELISA signal ratio” value was 20.8.
